According to the supplement of paper PMC3545927:
The other results are listed elsewhere or left out. How many sequences the whole screen found active is unknown.

Biological target: furin, P09958
Experiment: furin cleavage Z-score vs untreated control; higher = more cleavage, active = 3.5 or more, inactive = 1 or less, 8 variable residues between constant flanks
Method in brief: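 To give the cleavage Z-score, log read counts were set against furin-free reactions, lowess-adjusted and scaled by median absolute deviation. These counts came from PCR adapter-tagged, sequenced DNA released when purified furin cut 8-mer peptides fused to a cDNA oligonucleotide and held on magnetic beads by their N-terminus. Digests were 0.01 ml, 1:10 enzyme:substrate, in 50 mM HEPES pH 7.5 with CaCl2 and NaCl, for 7.5, 15 or 30 min.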

Sequence of furin, P09958 (P09958 whole entry): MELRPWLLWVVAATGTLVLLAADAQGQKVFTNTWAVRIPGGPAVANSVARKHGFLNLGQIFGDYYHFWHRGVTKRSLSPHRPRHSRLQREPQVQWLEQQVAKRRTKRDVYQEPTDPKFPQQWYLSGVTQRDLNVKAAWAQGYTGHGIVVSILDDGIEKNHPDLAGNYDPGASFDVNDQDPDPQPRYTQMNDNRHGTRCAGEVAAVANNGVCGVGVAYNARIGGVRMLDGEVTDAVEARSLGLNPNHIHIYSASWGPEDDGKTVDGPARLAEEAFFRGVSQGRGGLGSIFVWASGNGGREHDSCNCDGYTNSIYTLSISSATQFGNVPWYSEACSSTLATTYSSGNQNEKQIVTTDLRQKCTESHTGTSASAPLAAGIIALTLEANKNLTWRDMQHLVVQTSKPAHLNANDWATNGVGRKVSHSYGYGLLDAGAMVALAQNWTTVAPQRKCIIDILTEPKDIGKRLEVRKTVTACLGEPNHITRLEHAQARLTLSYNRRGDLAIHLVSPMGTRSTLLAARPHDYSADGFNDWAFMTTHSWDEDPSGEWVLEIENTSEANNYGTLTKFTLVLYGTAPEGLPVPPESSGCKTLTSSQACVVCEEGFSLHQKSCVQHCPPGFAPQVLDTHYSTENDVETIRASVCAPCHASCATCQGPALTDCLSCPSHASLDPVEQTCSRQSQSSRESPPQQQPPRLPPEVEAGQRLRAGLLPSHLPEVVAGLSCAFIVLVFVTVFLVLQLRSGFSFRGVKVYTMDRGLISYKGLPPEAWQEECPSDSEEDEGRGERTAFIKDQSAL

Row | Sequence | furin cleavage Z-score (7.5 min) | furin cleavage Z-score (15 min) | furin cleavage Z-score (30 min)
1 | CARKRRKRKKAGNASASA [FS-858] | 0.153 (inactive) | 0.772 (inactive) | 1.09
2 | CAVKSRKRRKAGNASASA [FS-149] | 11 (active) | 11.7 (active) | 8.76 (active)
3 | CAHPLRKRRKAGNASASA [FS-131] | 8.81 (active) | 9.6 (active) | 7.46 (active)
4 | CAPPLVETWKAGNASASA [HC1308] | 2.31 | 0.789 (inactive) | -0.408 (inactive)
5 | CASTPCSAHIAGNASASA [HC2564] | -0.152 (inactive) | -1.03 (inactive) | -0.677 (inactive)
6 | CALWWLQYFLAGNASASA [HC582] | -0.496 (inactive) | -0.768 (inactive) | -1.19 (inactive)
7 | CAEVVDSTWVAGNASASA [HC132] | -0.25 (inactive) | 1.14 | -1.05 (inactive)
8 | CATTPDSGSWAGNASASA [HC52] | -0.899 (inactive) | -0.656 (inactive) | -0.757 (inactive)
9 | CAHTWREKRLAGNASASA [FS-31] | 1.05 | 0.418 (inactive) | 0.0913 (inactive)
10 | CASTPRSKRLAGNASASA [FS-1091] | 3.77 (active) | 6.77 (active) | 5.46 (active)
11 | CAVLEESKRLAGNASASA [FS-1429] | -0.217 (inactive) | -1.55 (inactive) | -0.503 (inactive)
12 | CASTPCSKHLAGNASASA [HC2534] | 1 | -1.62 (inactive) | 0.302 (inactive)
13 | CASTPCSARLAGNASASA [HC2553] | 0.576 (inactive) | 0.581 (inactive) | -0.498 (inactive)
14 | CATTYRSKRLAGNASASA [FS-886] | 8.78 (active) | 10.5 (active) | 9.12 (active)
15 | CAEVQTSTWVAGNASASA [HC2202] | 0.816 (inactive) | 1.29 | 1.14
16 | CADPLVAEEDAGNASASA [HC1289] | -0.0204 (inactive) | -0.956 (inactive) | -0.261 (inactive)
17 | CARRRRPRREAGNASASA [FS-1404] | 7.83 (active) | 8.28 (active) | 6.14 (active)
18 | CARRPRFKDIAGNASASA [FS-3058] | 0.143 (inactive) | -0.201 (inactive) | 0.618 (inactive)
19 | CARRPRPRREAGNASASA [FS-1480] | 8.98 (active) | 9.92 (active) | 8.21 (active)
20 | CARRRRPERVAGNASASA [FS-3064] | 0.335 (inactive) | 0.809 (inactive) | 1.19
21 | CARRRRPERGAGNASASA [FS-495] | 1.03 | 0.676 (inactive) | 1.87
22 | CADPLRPRREAGNASASA [FS-122] | 5.53 (active) | 5.14 (active) | 4.87 (active)
23 | CALVAFKIMSAGNASASA [HC1092] | -0.725 (inactive) | -0.454 (inactive) | -0.368 (inactive)
24 | CASSSRRSRSAGNASASA [FS-1615] | 7.43 (active) | 8.67 (active) | 6.73 (active)
25 | CASSSRRRRSAGNASASA [FS-1286] | 9.8 (active) | 8.59 (active) | 7.58 (active)
26 | CASSREKRRSAGNASASA [FS-1285] | 0.453 (inactive) | 0.575 (inactive) | 2.39
27 | CAKHSRRRRSAGNASASA [FS-174] | 10.9 (active) | 10.7 (active) | 6.68 (active)
28 | CAAPSRRSRSAGNASASA [FS-216] | 9.21 (active) | 8.84 (active) | 7.91 (active)
